From PubChem BioAssay
BAZ2B block – inhibitors of human BAZ2B bromodomain | Q9UIF8 | AlphaScreen BAZ2B-H3K14Ac peptide displacement | Potency, µM (series often up to 114 µM), usual class: inhibitors | 4.4% of 360,000 active | AID 504333; also: nearly all actives have a fitted effect of over 60% in size
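AlphaScreen luminescence quantifies BAZ2B engagement of H3K14Ac peptide; the protein and biotinylated peptide are both at 50 nM final, buffer PBS pH 7.4 with 0.01% Tween-20, all steps at room temperature.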
JMJD2A Tudor – blocks the human JMJD2A Tudor domain; O75164; AlphaScreen JMJD2A-Tudor / H3K4me3 peptide binding; Potency, µM (titrated, usually from 114 µM), most hits filed as inhibitors; 4.4% of 390,000 active; AID 504339; also: nearly all actives have a fitted effect of over 50% in size
Sfp inh – Sfp phosphopantetheinyl transferase inhibition. Biochemical Sfp PPTase activity, qHTS. Potency, µM, usual class: inhibitors. 3.5% of 310,000 active. AID 1490;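 also: the enzyme is Sfp with the accession as filed and its product quenches rhodamine fluorescence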
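Fluorescence-quenching assay: 15 nM Sfp-PPTase preincubated 15 min at room temperature with compound, then 5 uM rhodamine-CoA and 12.5 uM BHQ-2-labelled YbbR peptide added. Fluorescence (ex 525/em 598 nm) read at start and after 30 min; difference gives rate.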
G9a inh – G9a (human) methyltransferase inhibition | Potency, µM (doses to about 102 µM), usual class: inhibitors | AID 504332 | 8.8% of 350,000 active | G9a H3K9 monomethylation, AlphaScreen, 2 h; also: nearly all actives have a fitted effect of over 75% in size
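Readings reflect AlphaScreen signal from monomethyl-H3K9 antibody detection. HMT at 20 nM; substrate b-H3K9 500 nM; cofactor SAM 20 uM; 2 h RT reaction; compounds tested as titrations in qHTS with 15 min preincubation.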
HP1b binding inh – blocks HP1-beta chromodomain binding to methylated histone tails; AlphaScreen HP1-beta / biotin-H3K9me3 peptide binding; Potency, µM (top dose mostly 114 µM), hits mostly inhibitors; 0.56% of 390,000 active; also: nearly all actives have a fitted effect of over 70% in size
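HP1-beta protein (50 nM final) preincubated 30 min at room temperature with biotinylated H3(1-18)K9me3 peptide (50 nM) in PBS pH 7.4, 0.01% Tween-20, then compound added for 30 min. AlphaScreen streptavidin donor/nickel chelate acceptor beads (10 ug/mL final), 30 min dark, luminescence read.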
L3MBTL1 inh – inhibitors of human L3MBTL1; AlphaScreen L3MBTL1–H3K9me1 peptide binding; Q9Y468; AID 485360; Potency, µM (highest dose often 57.1 µM), actives largely listed as inhibitors; 0.66% of 230,000 active; also: nearly all actives have a fitted effect of over 60% in size
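First, the protein-peptide complex forms for 30 min at room temperature (L3MBTL1 50 nM, biotinylated H3K9me1 peptide 75 nM). Next, compounds are pin-transferred and incubated 30 min. Finally, AlphaScreen beads are added and read after 30 min.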
Hits are given with their value; . = inactive; ? = inconclusive; / = no result shown; ! = a repeat was not active; [ ] = another dose, or the depositor's remark. A selection: hits, their analogues and other compounds. The true share with any hit is near 12%. Calls follow the shape of the dose curve; as a rule, active = well fitted curve in the direction sought with a large enough effect; inconclusive = small, poorly fitted or top-dose-only effect, or another doubt; inactive = no such curve, though single readings can be large; an effect the other way counts as inactive or inconclusive.

SMILES	BAZ2B block	JMJD2A Tudor	Sfp inh	G9a inh	HP1b binding inh	L3MBTL1 inh
Cc1nc2sc(C(c3ccccc3)N3CCOCC3)c(O)n2n1 (stereo unspecified)	.	.	.	.	.	.
CCN(CC)CCCNC(=O)c1ccc2c(c1)N(Cc1c(F)cccc1Cl)C(=O)c1ccccc1S2	/	.	/	?	.	/
O=C(COC(=O)c1ccccc1Br)NC1CCCCCCC1	/	.	/	/	.	.
Cc1nc2sc(C(c3ccco3)N3CCN(c4cccc(Cl)c4)CC3)c(O)n2n1 (stereo unspecified)	?	?	.	12.6µM	.	.
COc1ccccc1NC(=O)C1CCN(S(=O)(=O)c2ccc3[nH]c4c(c3c2)CCCCC4)CC1	.	.	/	3.55µM	.	/
CCN(CC)c1ccc(N=CN2CCOCC2)cc1	?	79.4µM	.	11.2µM	?	/
Cc1ccc(C)c(N2CCN(CCCNC(=O)CCC(=O)N3CCOc4ccc(Cl)cc43)CC2)c1	?	/	.	.	/	/
O=C1c2ccccc2C(=O)c2c1cccc2N(CCO)CCO	50.1µM	?	.	44.7µM	?	.
CCC(=O)Nc1c2c(nn1-c1ccccc1C)CSC2	.	.	56µM	.	.	.
Cc1ccc(S(=O)(=O)Nc2cc(=O)[nH]c(SCC(=O)Nc3ccccc3Cl)n2)cc1	56µM	.	.	56µM	.	.
O=C(NCCCCc1ccccc1)c1cccc(NC(=O)C2CC2)c1	/	56µM	/	/	.	/
O=C(Nc1nnc(-c2cccs2)o1)c1ccco1	35.5µM	44.7µM	.	10µM	.	/
O=C(NCCCN1CCCC1)c1ccc(CS(=O)(=O)c2ccc(Cl)cc2)o1	.	.	.	.	.	/
O=C(O)COc1ccccc1/C=N/NC(=O)c1ccc(F)cc1	?	.	.	44.7µM	.	.
COc1ccc(NC(=S)NCc2ccc(S(N)(=O)=O)cc2)c(OC)c1	.	.	32µM	7.1µM	.	.
COc1ccc(C=CC(=O)c2c(OC)cc(OC)c(OC)c2O)cc1	/	?	/	/	39.8µM	/
Cc1ccc(Nc2cccccc2=O)cc1	.	?	.	.	.	.
CSCC[C@H](NC(=O)N1CCn2c1nc1ccccc12)C(=O)N[C@H](Cc1ccccc1)C(=O)O	?	?	.	.[12.7 µM]	.	/
O=C(CCCc1c[nH]c2ccccc12)NCC1COc2ccccc2O1 (stereo unspecified)	?	.	.	.	.	/
C/C=C/C=C\C(=O)Nc1cccc(C2=NOC3(C2)C[C@@H](C(N)=O)N(C(=O)c2cc([N+](=O)[O-])cc([N+](=O)[O-])c2)C3)c1 (stereo partly specified)	.	.	50.1µM	?	.	/
O=C1NC(=S)S/C1=C\c1coc2ccc(O)cc2c1=O	?	.[11.4 µM]	.	45µM	.	.
O=C(c1cccs1)N1CCN(Cc2ccccc2[N+](=O)[O-])CC1	56.2µM	?	.	11.2µM	?	.
Cc1ccc2c(c1)N(C(=O)Nc1cccc(C)c1C)CCO2	.	?	/	.	.	/
C=CCOc1ccccc1CN1CCCCCC1	?	1.4µM	.	/	?	.
Cc1ccc(C(C)C)cc1OCC(=O)NCCCn1ccnc1	/	.	/	/	.	.
SMILES	BAZ2B block	JMJD2A Tudor	Sfp inh	G9a inh	HP1b binding inh	L3MBTL1 inh
COc1ccc(C(=O)NC(=S)N(Cc2ccccc2)Cc2ccccc2)cc1	8.9µM	56µM	.	.[12.7 µM]	?	?
CSc1ccc(N=Nc2c(C)[nH]n(C)c2=O)cc1	17.8µM	25.1µM	.	11.2µM	44.7µM	?
CN(CC(=O)Nc1ccc(Cl)c(Cl)c1)C(=O)c1cccc2cccnc12	.	.	/	.[0.501 µM]	.	.
O=C(Nc1cccc(C(F)(F)F)c1)c1ccc(F)c(S(=O)(=O)N2CCc3ccccc3C2)c1	.	.	/	.	.	/
COc1cc2c(cc1OC)n(CC(=O)c1ccc(F)cc1)c(=O)n1nc(CCn3nc(C)cc3C)nc21	.	.	/	.	.	/
O=C(CSc1nnnn1-c1ccccc1)c1ccco1	.	.	.	50.1µM	.	.
COC(=O)c1ccc(OC)c(CN2C(=O)N(c3ccc(C(C)=O)cc3)S(=O)(=O)c3ccccc32)c1	.	.	/	.	.	/
CCOc1ccc(/C=N/Nc2ccc(C(F)(F)F)cc2[N+](=O)[O-])cc1O	?	.	.	45µM	.	?
COC(=O)c1cc(=O)n(Cc2ccc(OC)c(OC)c2)c(=Nc2ccc(F)cc2)s1	.	?	?	?	.	/
